From PubChem BioAssay
Abeta yeast res: A-beta toxicity reversal in yeast; yeast expressing A-beta42, growth rescue, OD600, 48 h; response scale: 0% DMSO, 100% iron-clioquinol control; Potency, µM (series often up to 46.1 µM), most hits filed as activators; 410,000 tested, 0.063% active; AID 1347071; further: nearly all actives have a fitted effect of over 55% in size
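Yeast growth medium received pinned compounds, then yeast cells expressing toxic A-beta were added; plates incubated at 30 C for 48 hr. Growth read as absorbance at 600 nm, normalized to DMSO and equimolar FeCl3 plus clioquinol controls.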
FUS yeast rescue: suppressors of FUS proteinopathy in yeast; S. cerevisiae FUS-expressing, growth rescue, OD600, 24 h; Potency, µM (top dose mostly 76.6 µM), usual class: activators; 390,000 tested, 0.24% active; further: nearly all actives have a fitted effect of over 55% in size
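Steps: raffinose overnight preculture; dilution to OD 0.005 in 2% galactose minimal medium; compound addition (concentration series); 24hr at 30C, 99% humidity; absorbance read at 600 nm.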
aSyn rescue: alpha-synuclein toxicity inhibition in yeast; Potency, µM (highest dose often 46.1 µM), actives largely listed as activators; 370,000 tested, 0.14% active; Yeast expressing alpha-synuclein, growth rescue, BacTiter-Glo, 24 h; AID 652106; further: nearly all actives have a fitted effect of over 65% in size
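Rescue of yeast growth: cells expressing toxic alpha-synuclein, induced in galactose at OD600 0.02, incubated with compound 24 h at 30 C. ATP luminescence quantified growth; inhibitors of toxicity appear as activators.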
TDP43 rescue: rescues yeast growth from TDP-43 toxicity | TDP-43 expressing yeast growth rescue, BacTiter-Glo, 24 h | Potency, µM (highest dose often 46.1 µM), usual class: activators | 410,000 tested, 1.8% active; further: nearly all actives have a fitted effect of over 50% in size
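Growth rescue of TDP-43-toxic yeast measured as ATP luminescence (BacTiter-Glo). Cells grown to mid-log in raffinose, induced in galactose at OD600=0.02, exposed to compound 24 hr at 30 deg C.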
Large screens that a line does not name were inactive. Rows were chosen to be rich in hits. Some 2.1% of all compounds tested hit in one or more screens of this group. The call rests on the fitted dose curve; in most records, active means well fitted curve in the direction sought with a large enough effect; inconclusive means small, poorly fitted or top-dose-only effect, or another doubt; inactive means no such curve, though single readings can be large; an effect the other way counts as inactive or inconclusive.

Cc1cc(Cl)ccc1C(O)c1ncc(-c2cccc(C(F)(F)F)c2)[nH]1 (configuration not stated)	none
CN(Cc1cnc2nc(N)nc(N)c2n1)c1ccc(C(=O)NC(CCC(=O)O)C(=O)O)cc1 (configuration not stated)	TDP43 rescue 15.8µM (no result: FUS yeast rescue)
Cc1ccc(C2(C)NC(=O)N(CC(=O)N3c4ccccc4NC(=O)CC3C)C2=O)cc1 (configuration not stated)	aSyn rescue 3.5µM
CCOC(=O)c1ccc(N/C(=N\S(=O)(=O)c2ccccc2C)c2ccccc2)cc1	TDP43 rescue 25.1µM
CCc1ccc(NC(=O)Cn2ccn(Cc3ccccc3OC)c(=O)c2=O)cc1	none (no result: aSyn rescue)
CN(C)c1ccc(CNC(=O)c2cc3cc(S(=O)(=O)N4CCCCC4)ccc3n2C)cc1	FUS yeast rescue 8.9µM (no result: aSyn rescue)
Nn1cnc2scc(-c3ccc(Cl)cc3)c2c1=O	TDP43 rescue inconclusive
Clc1ccc(Nc2c3c(nc4ncnn24)CCC3)cc1	TDP43 rescue 18µM
CNc1oc(-c2cccs2)nc1S(=O)(=O)c1ccccc1	none
NC(=S)N/N=C/c1cccc(/C=N/NC(N)=S)c1	none
COc1cccc(Cn2c(Cn3c(-c4cnccn4)nc4ccccc43)nc3ccccc32)c1	none
O=[N+]([O-])c1ccccc1SNc1ccccc1	TDP43 rescue 13µM
COc1c(F)c(F)c(C(=O)O)c(Nc2cc(C)cc(C)c2)c1F	none
Cc1ccc2c(c1)c(=O)c1c3n2CCN(C(=O)CCl)C3CC1 (configuration not stated)	none
Cc1ccc(C2=NNC(=O)C(c3ccc(Cl)cc3)C2)cc1 (configuration not stated)	TDP43 rescue 22.4µM
O=C1C=C(NCc2ccccc2)CCC1	none (no result: FUS yeast rescue)
COc1ccc(NC(=O)c2cc(-c3cc(F)ccc3OC)n[nH]2)c(OC)c1	TDP43 rescue 20µM
CC(C)CCNC(=O)CCCOc1ccccc1	none
Cc1ccc2c(c1)[C@H]1OCC[C@H]1[C@@H](c1ccncc1)N2	none
O=C(c1ccco1)N1CCN(S(=O)(=O)c2ccc(Cl)cc2)CC1	TDP43 rescue inconclusive
CCN(C(=O)/C=C/c1ccc(OC)cc1)C1CCCCC1	TDP43 rescue 18µM
NC(=O)c1cc(C(=O)c2cccc(Cl)c2Cl)c[nH]1	none
O=C(NC(=S)NC1CCCCCC1)c1cncc(Br)c1	Abeta yeast res inconclusive, TDP43 rescue 15.8µM (no result: FUS yeast rescue)
N/C(=N\OC(=O)c1ccccc1Cl)c1ccccc1	TDP43 rescue inconclusive
COc1ccc(CCNC(=O)C(=O)NCC(c2cccs2)S(=O)(=O)c2ccc(C)cc2)cc1 (configuration not stated)	none (no result: aSyn rescue)
CCOC(=O)C1=NN(C(=O)c2ccccc2)C(O)(c2ccc(C)cc2)C1 (configuration not stated)	none
COc1ccccc1N=c1sc2ccccc2n1C	none
O=C(COC(=O)c1cc(S(=O)(=O)N2CCCCC2)ccc1Cl)NC1CCS(=O)(=O)C1 (configuration not stated)	none
O=C(Oc1c(CN2CCOCC2)cc(Cl)c2cccnc12)c1ccc(F)cc1	none
CCO/C=C1/C(=O)N(C)C(=O)c2cc(OC)ccc21	TDP43 rescue 12.6µM
C[C@]12CC[C@H](O)CC1=CCC1C2CC[C@@]2(C)C1CC[C@@H]2NCc1ccccc1 (some centres not stated)	TDP43 rescue 1.12µM
CCCCN(CCCC)C(=O)c1cc2c(=O)n3cccc(C)c3nc2s1	FUS yeast rescue inconclusive, TDP43 rescue 22µM (no result: aSyn rescue)
O=C(CNC(=S)NC(=O)c1cccs1)c1ccccc1	none
CCOc1ccccc1OCCCC(=O)N1CCN(S(=O)(=O)c2ccc(Cl)cc2)CC1	none
Nc1nc(-c2ccco2)nn1C(=O)c1ccc(F)cc1	TDP43 rescue 11.2µM
O=C(NCC1(c2ccccc2)CCCC1)C(=O)NCC1(c2ccccc2)CCCC1	none (no result: FUS yeast rescue)
O=C(NC(=S)Nc1ccc(Br)cc1)C1CCC1	Abeta yeast res 5.6µM, TDP43 rescue inconclusive
Cc1nn(C)c2c1c(C(F)(F)F)cc(=O)n2C(C)C(=O)NCCc1ccc(Cl)cc1 (configuration not stated)	none (no result: aSyn rescue)
COC(=O)C1CCCN(C(=O)C(Cc2ccc3c(c2)OCO3)NC(C)=O)C1 (configuration not stated)	none (no result: Abeta yeast res, aSyn rescue, TDP43 rescue)
Cc1ccc(Nc2nc(C)cc(C)n2)c(Br)c1	TDP43 rescue 10µM
C#CCN1CCc2onc(-c3ccc(Br)cc3)c2C1=O	TDP43 rescue 35µM
CCCSC1=N/C(=C/c2ccsc2)C(=O)N1c1ccccc1	none (no result: FUS yeast rescue)
COc1ccc(C2CC(c3ccc(Cl)cc3)=NN2C(C)=O)cc1 (configuration not stated)	aSyn rescue inconclusive, TDP43 rescue 12.6µM
CCCCCCC(=O)c1c(C)[nH]c(C(=O)OCC)c1C	TDP43 rescue 10µM
O=C(COC(=O)c1c(Cl)cccc1Cl)NCc1cccs1	TDP43 rescue inconclusive (no result: FUS yeast rescue)
COC(=O)CN(C)C1CC(=O)N(c2ccc(Cl)cc2)C1=O (configuration not stated)	TDP43 rescue 17.8µM
COc1ccc(CC(=O)OCC(=O)Nc2ccc(OC(F)F)cc2)cc1OC	none
CCCS(=O)(=O)NC(=O)C1(C)CCCN(C(=O)c2ccncc2)C1 (configuration not stated)	none
CCOc1ccc(CNC(=O)c2ccc3c(Cl)c4c(nc3c2)CCCC4)cc1	TDP43 rescue 11µM (no result: aSyn rescue)
Oc1ccc(Br)cc1-c1cc(-c2ccco2)[nH]n1	TDP43 rescue 12.6µM
O=C(CSc1ccc(-c2ccccn2)nn1)Nc1ccc(F)c(F)c1	TDP43 rescue 13µM
COc1cc(-c2nnc(COc3ccc4ccccc4c3)o2)cc(OC)c1OC	TDP43 rescue 28µM (no result: FUS yeast rescue)
CCN(CC(=O)Nc1ccc2c(c1)OCCO2)C(=O)/C=C/c1cccc(Br)c1	TDP43 rescue 13µM
COc1ccc(CNC(=O)c2ccc3c(Cl)c4c(nc3c2)CCCC4)c(OC)c1	TDP43 rescue 20µM (no result: aSyn rescue)
O=C(c1cc(-c2ccccc2Cl)nc2ccccc12)N1CCN(c2ccccc2O)CC1	TDP43 rescue 20µM
Cc1ccc(Cc2c(-c3ccco3)nc3c4ccccc4ccn23)cc1	aSyn rescue 12.6µM
O=C(NC1CCSc2ccccc21)c1cccc(Cl)c1 (configuration not stated)	TDP43 rescue 5.62µM
O=C(Nc1ccccc1Oc1ccccc1)c1ccc(Br)o1	none
CC(=O)Nc1ccc(OCc2nnc(-c3ccc(Cl)cc3)o2)cc1	none
Cc1c(CN(C)CCc2ccccc2)c(=O)n(-c2ccccc2)n1C	none
